NALP1 inh: NALP1 inflammasome inhibitors in reconstituted yeast, colorimetric, S. cerevisiae, triplicate retest; S. cerevisiae NALP1/ASC/caspase-1 growth, X-gal OD620, 72 h; inhibition, % at 10 µM; 0.61% of 280,000 active; in the data active = inhibition mostly above about 24%, no sharp cut-off; inactive = mostly below about 32%
dFosB activator: activators of delta FosB homodimer, primary screen, biochemical, fluorescence polarization, TAMRA-CDK5 oligo, single point | activation, % at 25 µM | AID 493131, 2011 | 0.99% of 340,000 active | Protein FosB (Mus musculus), P13346 | purified delta FosB; percent of positive-control signal above neutral wells;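 active = mean activation above about 17%, with every replicate also reaching it, limit read from the data, passing the limit was not always enough; inconclusive = only one of the two conditions met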
Target sequence (P13346 whole entry, looked up): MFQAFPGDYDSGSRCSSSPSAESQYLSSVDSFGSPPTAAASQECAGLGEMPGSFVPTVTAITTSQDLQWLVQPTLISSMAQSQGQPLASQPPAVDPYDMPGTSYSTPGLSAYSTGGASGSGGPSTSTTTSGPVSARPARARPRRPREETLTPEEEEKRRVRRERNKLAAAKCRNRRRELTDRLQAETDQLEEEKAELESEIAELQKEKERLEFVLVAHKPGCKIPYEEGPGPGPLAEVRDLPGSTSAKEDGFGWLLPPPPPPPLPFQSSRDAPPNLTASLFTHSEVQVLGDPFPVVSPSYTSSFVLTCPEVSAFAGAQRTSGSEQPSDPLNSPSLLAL
Yeast superoxide: reduction of superoxide in aged yeast, primary screen, HTS; S. cerevisiae aged cells, superoxide DHE fluorescence; active compounds read low; superoxide response (% of plate mean), % at 10 µM; 0.18% of 330,000 active; AID 2690, 2010;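 active = superoxide response under a set limit, about three screen SD below normal, cut at about 65% in these data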;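 also: yeast aged for seven days with compound at 30 °C before DHE staining; 100% = average MFI of all compound-treated wells on the plate with controls excluded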
GRIN3A LBD mod: binders of NR3A ligand-binding domain, primary screen, biophysical, differential scanning fluorimetry, uHTS; 2.5% of 340,000 active; Tm shift relative to glycine control, % at 25 µM; AID 1259313, 2017; NR3A LBD differential scanning fluorimetry, Tm shift; 0% = protein alone, 100% = glycine-bound protein;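 active = melting temperature shift of at least 10% of the positive control shift, at one fixed dose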
UBC13 inh: UBC13 polyubiquitin chain formation inhibitors, primary screen, biochemical, TR-FRET, uHTS | AID 485273, 2010 | inhibition, % at 20 µM | 0.47% of 330,000 active; in the data active = inhibition above about 45%, passing the limit was not always enough; inconclusive = no clear call, values can overlap the other calls
Active calls of the source: *; ? = inconclusive; . = no result given. Compounds with a hit are over-represented: about 4.3% of the library has one in this group of screens.

SMILES	NALP1 inh	dFosB activator	Yeast superoxide	GRIN3A LBD mod	UBC13 inh
CCS(=O)(=O)N1CCC(C(=O)NCc2cc(OC)ccc2OC)CC1	41*	-5	117	-6	-4
CC1(C)SC(=S)N(/N=C/c2ccccc2)C1N(O)C(=O)Nc1ccc([N+](=O)[O-])cc1 (stereo unspecified)	16	3	97	14*	-9
O=C(CSc1nc2nc(-c3cccs3)cc(C(F)(F)F)c2c(=O)[nH]1)Nc1ccc(F)c(F)c1	9	5	103	35*	-17
COc1ccc(C(=O)NC(=C(Cl)Cl)S(=O)(=O)c2ccc(C)cc2)cc1	9	23*	101	-1	.
Cc1occc1C(=O)N/N=C/c1c(O)ccc2ccccc12	-10	-4	103	32*	-18
O=C(NCc1ccccc1Cl)c1cnccc1C(F)(F)F	1	3	104	12*	-9
COc1cc2nc(N(CCCN(C)C)C(=O)c3ccc(C(=O)c4ccccc4)cc3)sc2cc1OC	.	4	94	0	27
CCc1ccc(NC2=NCC(c3ccccc3)S2)cc1 (stereo unspecified)	35*	-12	103	-12	19
COc1ccc2nc(C)cc(SCC(=O)N/N=C/c3ccc(O)cc3O)c2c1	4	?	97	25*	17
COc1ccc(Cn2c(=O)c3[nH]cnc3n(-c3ccc(C)cc3)c2=O)cc1	.	-3	109	0	-2
COc1cccc(NC(=O)CN2C(=O)NC3(CCCc4ccccc43)C2=O)c1 (stereo unspecified)	.	-5	116	0	-5
COc1ccc(SC[C@H](Cc2ccccc2)N2CC[C@@H](C(C)(C)C)CCC2=O)cc1	.	3	94	10	6
O=C(Cn1cnc2c(oc3nc4c(cc32)CCCC4)c1=O)Nc1ccccc1	5	-8	92	-3	-6
O=C(Nc1nc(-c2ccccn2)cs1)c1ccc(-c2ccccc2F)o1	.	-12	97	12*	-41
Cc1cccc(NC(=O)CN2C(=O)S/C(=C\C(=O)Nc3ccc(Cl)cc3)C2=O)c1	8	4	99	9	-6
COc1cc([N+](=O)[O-])c(OC)cc1SCc1n[nH]c(=S)n1-c1ccc(C)cc1	.	-3	100	12*	-3
O=C(Nc1ccc(Cl)cc1)C1CCCN(C2=NS(=O)(=O)c3ccccc32)C1 (stereo unspecified)	.	-10	92	-4	10
COc1cccc(-c2c(C(=O)N/N=C/c3ccc(C)s3)nnn2-c2nonc2N)c1	3	-2	96	13*	2
O=C1NC(NS(=O)(=O)c2ccccc2)(C(F)(F)F)C(=O)N1c1ccc(F)cc1 (stereo unspecified)	-5	9	109	16*	6
O=C1OCC(c2ccc(Cl)s2)=C1c1ccccc1[N+](=O)[O-]	10	-6	111	1	3
C/C(N)=C(/C#N)C(=O)COC(=O)C1CCC(C(C)(C)C)CC1 (stereo unspecified)	20	-11	103	-12	13
C/C(=N/NC(=O)c1cc(-c2ccccc2)nc2c(Cl)cccc12)c1cccnc1	11	-10	96	-5	0
O=C(COc1cccc(C(F)(F)F)c1)Nc1ccc2[nH]ncc2c1	21	-16	96	18*	3
Nc1ccc(-c2nc3c(Cl)cc(N)cc3[nH]2)cc1	3	-5	91	10*	-42
COc1ccc(NS(=O)(=O)c2ccc(NC(=O)CCNS(=O)(=O)c3ccc(C)cc3)cc2)cc1	21	-4	115	10*	7
SMILES	NALP1 inh	dFosB activator	Yeast superoxide	GRIN3A LBD mod	UBC13 inh
COc1cc(/C=N/NC(=O)c2ccc3nc[nH]c3c2)ccc1O	.	1	101	26*	-1
Cc1[nH]n(-c2ccccc2)c(=O)c1N=Nc1ccccc1O	-7	2	.	10*	-129
O=C(Cn1cnc2c(OCc3ccccc3)ncnc21)N[C@H](CO)Cc1cc2ccccc2[nH]1	.	-7	105	0	16
CC(NC(=O)C1CCCN(C(=O)c2ccc(Cl)cc2)C1)c1cccc(C(F)(F)F)c1 (stereo unspecified)	.	-7	110	-1	2
O=C(CCN1C(=O)NC2(CCCC2)C1=O)Nc1ccc(-c2nc3ccccc3s2)cc1	.	-22	93	26*	16
CCN(CC(=O)NCc1ccc(Cl)cc1)C(=O)C(C)Sc1ccccc1 (stereo unspecified)	15	-8	86	3	2
CCC(C(=O)Oc1c(C(C)C)cccc1C(C)C)c1ccccc1 (stereo unspecified)	.	-1	82	2	1
